PubChem BioAssay (NCI)
Compounds without any hit were thinned out: in the full panel of roughly 83,000, 20% have a hit.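 The endpoint reported here, percent growth, reads 100 for growth as untreated, 0 for no net growth and -100 for all cells dead.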 Activity calls are given as the source filed them. The calls were made as follows: active = growth percent below 10; inactive = the rest.

Key:
Assay in all cases: NCI-60 one-dose screen, 48 h (100 = growth as untreated, 0 = no growth, -100 = all killed)
Conditions in all cases: 10 µM unless noted
SR leukemia = tested on: SR leukemia
OVCAR-8 ovarian = tested on: OVCAR-8 ovarian
OVCAR-5 ovarian = tested on: OVCAR-5 ovarian
OVCAR-4 ovarian = tested on: OVCAR-4 ovarian
SK-OV-3 ovarian = tested on: SK-OV-3 ovarian
OVCAR-3 ovarian = tested on: OVCAR-3 ovarian
HS 578T breast = tested on: HS 578T breast
NCI/ADR-RES ovarian = tested on: NCI/ADR-RES ovarian
T-47D breast = tested on: T-47D breast
BT-549 breast = tested on: BT-549 breast
MDA-MB-435 melanoma = tested on: MDA-MB-435 melanoma
SW-620 colon = tested on: SW-620 colon
MCF7 breast = tested on: MCF7 breast
HCC-2998 colon = tested on: HCC-2998 colon
KM12 colon = tested on: KM12 colon
HCT-116 colon = tested on: HCT-116 colon

Measured: growth

CN1C(=O)CNC(=O)[C@H](NC(=O)c2nc3ccccc3cc2O)CSSC[C@H]1C(=O)NCCc1nc2ccccc2cc1O
active: SR leukemia -41.8%
inactive: OVCAR-8 ovarian 92.2% | OVCAR-5 ovarian 129% | OVCAR-4 ovarian 90.7% | SK-OV-3 ovarian 117% | OVCAR-3 ovarian 19.5% | HS 578T breast 92.3% | NCI/ADR-RES ovarian 105% | T-47D breast 65.3% | BT-549 breast 79.4% | MDA-MB-435 melanoma 42.4% | SW-620 colon 34% | MCF7 breast 47.5% | HCC-2998 colon 67.7% | KM12 colon 30%

COc1cccc(/C=C2\C=C(c3ccccc3)N(Cc3ccccc3)C2=O)c1
inactive: SR leukemia 10.9% | OVCAR-8 ovarian 68% | OVCAR-5 ovarian 92.8% | OVCAR-4 ovarian 71.9% | SK-OV-3 ovarian 42% | OVCAR-3 ovarian 59.3% | HS 578T breast 42% | NCI/ADR-RES ovarian 51.3% | T-47D breast 59.8% | BT-549 breast 69.7% | SW-620 colon 43.5% | MCF7 breast 32.5% | HCT-116 colon 48.3% | HCC-2998 colon 66.6% | KM12 colon 53.4%
active: MDA-MB-435 melanoma -32.3%

CN1CCN(Cc2ccc(NC(=O)c3ccc(C(C)(C)C)c(C#Cc4cnc5cccnn45)c3)cc2C(F)(F)F)CC1
active: SR leukemia -49.7% | OVCAR-8 ovarian -30.4% | OVCAR-5 ovarian -25.4% | SK-OV-3 ovarian -56.6% | OVCAR-3 ovarian -68.5% | HS 578T breast -24.8% | NCI/ADR-RES ovarian -43.5% | MDA-MB-435 melanoma -88.5% | SW-620 colon -61.9% | MCF7 breast -74.3% | HCT-116 colon -70.8% | KM12 colon -80.8%
inactive: OVCAR-4 ovarian 15% | T-47D breast 26.6% | BT-549 breast 88.5%

CN(C)CCN1CCN(c2ncccc2C2Nc3ccccc3-n3cccc32)CC1 (stereo unspecified)
inactive: SR leukemia 98.3% | OVCAR-8 ovarian 101% | OVCAR-5 ovarian 100% | OVCAR-4 ovarian 113% | SK-OV-3 ovarian 107% | OVCAR-3 ovarian 115% | HS 578T breast 95.7% | NCI/ADR-RES ovarian 104% | T-47D breast 90.1% | BT-549 breast 92.3% | MDA-MB-435 melanoma 101% | SW-620 colon 97.8% | MCF7 breast 101% | HCT-116 colon 105% | HCC-2998 colon 114% | KM12 colon 105%

COC(=O)[C@H](C)NC(=O)NC(=O)NC(=O)CI
active: SR leukemia -23% | OVCAR-3 ovarian -19.2% | SW-620 colon -33.4%
inactive: OVCAR-8 ovarian 97% | OVCAR-5 ovarian 108% | OVCAR-4 ovarian 64.7% | SK-OV-3 ovarian 107% | HS 578T breast 114% | NCI/ADR-RES ovarian 89.7% | T-47D breast 44.6% | BT-549 breast 84.3% | MDA-MB-435 melanoma 63% | MCF7 breast 17.7% | HCT-116 colon 98.6% | HCC-2998 colon 94.6% | KM12 colon 98.5%

O=C(O)CCC/C=C\C[C@H]1C=CC(=O)/C1=C/C[C@@H](O)CCc1cccc(C(F)(F)F)c1
active: SR leukemia -7.7% | OVCAR-5 ovarian 8.7% | OVCAR-3 ovarian -36.1% | NCI/ADR-RES ovarian 5.22% | BT-549 breast 5.1% | MDA-MB-435 melanoma -53.5% | SW-620 colon -35.8% | HCT-116 colon -66.4% | HCC-2998 colon -84.4% | KM12 colon -47%
inactive: OVCAR-8 ovarian 10.3% | OVCAR-4 ovarian 32.8% | SK-OV-3 ovarian 44.3% | HS 578T breast 37.6% | T-47D breast 21.4% | MCF7 breast 11%

CC1Cc2c(ncn3c(-c4ccc(F)cc4)nnc23)N(C)c2ccccc21 (stereo unspecified)
active: OVCAR-4 ovarian -66.2% | OVCAR-3 ovarian 6.26%
inactive: SR leukemia 25% | OVCAR-8 ovarian 57.1% | OVCAR-5 ovarian 78% | SK-OV-3 ovarian 76.3% | HS 578T breast 26.1% | NCI/ADR-RES ovarian 41% | T-47D breast 35.1% | BT-549 breast 80.1% | MDA-MB-435 melanoma 59.2% | SW-620 colon 36.2% | MCF7 breast 52.2% | HCT-116 colon 86% | HCC-2998 colon 80.3% | KM12 colon 72.2%

COc1ccc(-c2nc(NCCO)[nH]c(=O)c2C#N)cc1
inactive: SR leukemia 94.3% | OVCAR-8 ovarian 107% | OVCAR-5 ovarian 92.8% | OVCAR-4 ovarian 107% | SK-OV-3 ovarian 97.7% | OVCAR-3 ovarian 111% | HS 578T breast 106% | NCI/ADR-RES ovarian 98.1% | T-47D breast 82.8% | BT-549 breast 103% | MDA-MB-435 melanoma 103% | SW-620 colon 106% | MCF7 breast 91.9% | HCT-116 colon 102% | HCC-2998 colon 103% | KM12 colon 95.8%
